Among the test systems are HCT-15 colon; SNB-75 CNS; SNB-19 CNS; U251 CNS; PC-3 prostate; SK-MEL-5 melanoma; UACC-62 melanoma; LOX IMVI melanoma; SK-MEL-28 melanoma; SK-MEL-2 melanoma; SN12C renal; UO-31 renal; TK-10 renal; ACHN renal; CAKI-1 renal; A498 renal; CCRF-CEM leukemia; MOLT-4 leukemia; EKVX NSCLC.
Test in all cases: NCI-60 one-dose screen, 48 h (100 = growth as untreated, 0 = no growth, -100 = all killed)
Holding throughout (settings): 10 µM unless noted

This is part of a sample that, as a whole, favours compounds with a hit. Of some 83,000 tested, about 20% had one in any assay.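 Plates (96-well) were seeded with cells, treated with compound at one concentration, and incubated for 48 hours before percent growth was determined.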 A number with no mark means an inactive call. The source made the active and inactive calls. How the source made its calls: active means growth percent below 10; inactive means the rest.

On to `CC(=O)Nc1ccc(S(=O)(=O)N2C(=O)CCC2C(=O)Nc2ccc(Br)cc2)cc1` (stereo not drawn), for which the growth is 7.48% (active) in the assay on HCT-15 colon; 59% in the assay on SNB-75 CNS; 46.1% in the assay with SNB-19 CNS; 22.2% in the assay with U251 CNS; 17% with PC-3 prostate; 17.6% in the assay with SK-MEL-5 melanoma. For the same compound, the growth in the assay on UACC-62 melanoma was 15.3%; in the assay with LOX IMVI melanoma it was 6.05% (active); with SK-MEL-28 melanoma, 50.2%; with SK-MEL-2 melanoma, 36.1%; in the assay with SN12C renal, 49.9%; in the assay with UO-31 renal it was 21.9%. In addition, the growth in the assay on TK-10 renal is 63.6%; in the assay with ACHN renal it was 45.3%; with CAKI-1 renal it was 32.3%; in the assay on A498 renal, 16.8%; with CCRF-CEM leukemia, 2.98% (active); with MOLT-4 leukemia, 5.48% (active).
With `CCCCCCCCCCC/C=C\C[C@H](O)C/C=C1/C(=O)C=C[C@@H]1C/C=C\CCCC(=O)OC`, the growth with HCT-15 colon was -43% (active); in the assay on SNB-75 CNS it was -4.49% (active); in the assay with SNB-19 CNS it was 18.2%; in the assay on U251 CNS, -69% (active); with PC-3 prostate, -20% (active); in the assay with SK-MEL-5 melanoma, -85.3% (active). The growth in the assay on UACC-62 melanoma is -39.9% (active); in the assay on LOX IMVI melanoma, -92.4% (active); in the assay with SK-MEL-28 melanoma it was -20.4% (active); in the assay with SK-MEL-2 melanoma it was -24.4% (active); in the assay on EKVX NSCLC it was 1.38% (active); in the assay with SN12C renal, -24.7% (active). The growth with UO-31 renal was -63% (active); with TK-10 renal, 0.114% (active); in the assay on ACHN renal it was -20.1% (active); with CAKI-1 renal, 13.8%; with A498 renal it was 99.7%; in the assay on CCRF-CEM leukemia it was 12.2%. Further, the growth in the assay with MOLT-4 leukemia is -0.235% (active).
Turning to `CN1CCN(c2ccc3cc(-c4nc5ccccc5[nH]4)c(=O)oc3c2)CC1`, the growth in the assay on HCT-15 colon is 91%; with SNB-75 CNS it was 91.8%; in the assay with SNB-19 CNS it was 118%; in the assay on U251 CNS, 99.3%; with PC-3 prostate, 83.2%; in the assay on SK-MEL-5 melanoma it was 74.6%. Also, the growth in the assay on UACC-62 melanoma was 81.6%; in the assay with LOX IMVI melanoma, 87.2%; with SK-MEL-28 melanoma, 94.9%; with SK-MEL-2 melanoma it was 105%; in the assay with SN12C renal, 93.7%; in the assay on UO-31 renal, 65.5%. The growth was 119% in the assay on TK-10 renal; 89.3% in the assay on ACHN renal; 84.8% in the assay with CAKI-1 renal; 86.3% in the assay with A498 renal; 73.6% with CCRF-CEM leukemia; 88.4% with MOLT-4 leukemia.
For `CC(C)(C)c1cn2cccc(C(=O)N3CCN(CC(=O)Nc4ccc(Cl)cc4C(=O)c4ccccc4Cl)CC3)c2n1`, the growth is 47.5% in the assay on HCT-15 colon; 78.4% in the assay with SNB-75 CNS; 73.2% with SNB-19 CNS; 43.4% in the assay with U251 CNS; 17.6% with PC-3 prostate; 12.5% with SK-MEL-5 melanoma. Moreover, the growth in the assay with UACC-62 melanoma is 57.6%; in the assay on LOX IMVI melanoma it was 63.5%; with SK-MEL-28 melanoma, 89.8%; with SK-MEL-2 melanoma it was 65.4%; in the assay with EKVX NSCLC, 40.8%; with SN12C renal, 72.6%. For the same compound, the growth in the assay with UO-31 renal was 47%; in the assay with TK-10 renal, 69%; with ACHN renal, 44.8%; in the assay with CAKI-1 renal it was 67.5%; in the assay with A498 renal, -0.735% (active); in the assay with CCRF-CEM leukemia it was 27.9%. The growth with MOLT-4 leukemia is 16.4%.
Regarding `CC1Cc2c(N(C)C)ncnc2N(C)c2ccc(O)cc21` (stereo not drawn), the growth in the assay with HCT-15 colon is 50.5%; in the assay with SNB-75 CNS, 72.9%; in the assay with SNB-19 CNS, 83.1%; in the assay on U251 CNS, 78.9%; in the assay with PC-3 prostate, 72.9%; with SK-MEL-5 melanoma, 82.9%. Moreover, the growth in the assay with UACC-62 melanoma is 81.2%; with LOX IMVI melanoma it was 86.2%; with SK-MEL-28 melanoma, 98.6%; in the assay on SK-MEL-2 melanoma, 89.6%; in the assay with EKVX NSCLC, 71.3%; with SN12C renal, 99%. The growth with UO-31 renal is 80.2%; in the assay on TK-10 renal, 95.9%; in the assay on ACHN renal it was 101%; with CAKI-1 renal, 70.7%; in the assay with A498 renal, 76.7%; with CCRF-CEM leukemia, 85.3%. For the same compound, the growth with MOLT-4 leukemia was 75.6%.
Take `CC(C)CCN(CCCNc1c2c(nc3ccccc13)CCCC2)CCC(C)C`: the growth was 72.9% in the assay with HCT-15 colon; 76.8% in the assay on SNB-75 CNS; 87.2% in the assay with SNB-19 CNS; 65.1% in the assay with U251 CNS; 73.6% in the assay with PC-3 prostate; 83.1% in the assay with SK-MEL-5 melanoma. Moreover, the growth in the assay on UACC-62 melanoma was 97.2%; in the assay on LOX IMVI melanoma, 76.4%; in the assay with SK-MEL-28 melanoma, 86.2%; in the assay with SK-MEL-2 melanoma, 109%; with SN12C renal, 89.7%; with UO-31 renal, 56.5%. The growth in the assay with TK-10 renal was 93.8%; with ACHN renal, 98%; in the assay with CAKI-1 renal, 76.5%; with CCRF-CEM leukemia it was 74.3%; in the assay with MOLT-4 leukemia, 70.7%.
As to `c1ccc(CCn2nnc3c(Nc4ccc(N5CCOCC5)cc4)ncnc32)cc1`, the growth in the assay with HCT-15 colon was 70.7%; in the assay with SNB-75 CNS, 84.8%; with SNB-19 CNS, 95.7%; in the assay on U251 CNS, 93.3%; in the assay with PC-3 prostate it was 65.1%; with SK-MEL-5 melanoma it was 81.8%. The growth was 85.8% with UACC-62 melanoma; 97.4% in the assay with LOX IMVI melanoma; 104% in the assay with SK-MEL-28 melanoma; 105% with SK-MEL-2 melanoma; 92.1% in the assay with SN12C renal; 87.1% with UO-31 renal. Moreover, the growth in the assay on TK-10 renal is 121%; in the assay on ACHN renal it was 104%; in the assay on CAKI-1 renal, 86.3%; with A498 renal, 77.6%; in the assay on CCRF-CEM leukemia it was 71.6%; with MOLT-4 leukemia it was 66.4%.
For `CC(CCc1ccccc1)NC(=O)c1n[nH]c(=O)c2ccccc12` (stereo not drawn), the growth was 101% in the assay with HCT-15 colon; 96.6% with SNB-75 CNS; 115% in the assay on SNB-19 CNS; 103% in the assay on U251 CNS; 95.7% in the assay on PC-3 prostate; 98.9% in the assay with SK-MEL-5 melanoma. Further, the growth with UACC-62 melanoma was 93.9%; with LOX IMVI melanoma it was 95.4%; in the assay with SK-MEL-28 melanoma, 118%; with SK-MEL-2 melanoma, 79.2%; in the assay with EKVX NSCLC, 105%; with SN12C renal, 107%. Moreover, the growth with UO-31 renal is 47.5%; in the assay with TK-10 renal it was 89.6%; in the assay with ACHN renal, 97.8%; in the assay with CAKI-1 renal it was 104%; in the assay on A498 renal, 98.4%; in the assay on CCRF-CEM leukemia, 83.4%. Moreover, in the assay on MOLT-4 leukemia, the growth was 83.4%.
Take `CCOC(=O)c1cc(/C(=N\O)c2cc(OC)c(OC)c(OC)c2)n2cc(C)cc(C)c12`: the growth in the assay with HCT-15 colon is 17.9%; in the assay with SNB-75 CNS, 25.1%; with SNB-19 CNS, 40.5%; in the assay with U251 CNS, 12.6%; in the assay on SK-MEL-5 melanoma it was 12.1%; in the assay on UACC-62 melanoma, 19.8%. In addition, the growth in the assay with LOX IMVI melanoma was 31.8%; in the assay on SK-MEL-28 melanoma it was 56.1%; in the assay with SK-MEL-2 melanoma it was 2.79% (active); in the assay with EKVX NSCLC, 37.7%; in the assay on SN12C renal, 30.3%; in the assay with UO-31 renal, 48.7%. Also, the growth in the assay with TK-10 renal was 26.7%; with ACHN renal, 10.5%; in the assay on CAKI-1 renal it was 37.1%; in the assay with A498 renal, -6.21% (active); in the assay with CCRF-CEM leukemia it was 9.43% (active); with MOLT-4 leukemia, 9.33% (active).
In the case of `COc1cc(C(=O)CCCl)ccc1O`, the growth with HCT-15 colon is 95.2%; with SNB-75 CNS it was 85.8%; in the assay with SNB-19 CNS it was 101%; in the assay with U251 CNS, 103%; in the assay with PC-3 prostate, 95%; in the assay with SK-MEL-5 melanoma, 103%. The growth was 97.4% with UACC-62 melanoma; 90.5% in the assay with LOX IMVI melanoma; 107% in the assay on SK-MEL-28 melanoma; 114% in the assay on SK-MEL-2 melanoma; 95.6% in the assay on SN12C renal; 90.9% in the assay on UO-31 renal. Moreover, the growth in the assay with TK-10 renal was 109%; in the assay with ACHN renal, 96.9%; in the assay on CAKI-1 renal, 90.2%; in the assay on A498 renal, 106%; in the assay on CCRF-CEM leukemia it was 106%; in the assay on MOLT-4 leukemia, 99.5%.

Values taken from PubChem BioAssay (NCI).
